# Measurements reported in PubChem BioAssay AID651642 (Sanford-Burnham Center for Chemical Genomics, 2012).
# Calls of active or inactive are those of the source.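 The calls were made as follows: active = average half-effect concentration of 10 µM or less in every one of the four cell panels; inactive = the rest.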
# System: HL-1
# Test: cardiomyocyte survival under oxidative or metabolic stress – cell-based, panel, H9c2 and HL-1, H2O2, 2-deoxyglucose, ATP luminescence, SAR follow-up (AID 651642)
# Details: H9c2/HL-1 cardiomyocyte 2-deoxyglucose damage, mean of runs, with 2-deoxyglucose
row,Compound,outcome
1,COc1cc(-c2cc(C(=O)Nc3cccc(C(C)=O)c3)c3cc(F)ccc3n2)cc(OC)c1OC,inactive
2,CCOC(=O)c1cccc(NC(=O)c2cc(-c3cc(OC)c(OC)c(OC)c3)nc3ccc(Br)cc23)c1,inactive
3,COc1ccc(NC(=O)CNC(=O)c2cc(-c3cc(OC)c(OC)c(OC)c3)nc3ccccc23)cc1,active
4,CCOC(=O)c1ccc(NC(=O)c2cc(-c3cc(OC)c(OC)c(OC)c3)nc3ccccc23)cc1,inactive
5,COc1ccc2c(c1OC)C(=O)N1c3ccccc3C(=O)N(Cc3c(Cl)cccc3Cl)C21 (configuration not stated),inactive
6,COc1ccc2c(c1OC)C(=O)N1c3ccccc3C(=O)N(Cc3cccc(F)c3)C21 (configuration not stated),active
7,CCOC(=O)c1cccc(NC(=O)c2cc(-c3cc(OC)c(OC)c(OC)c3)nc3ccc(OC)cc23)c1,inactive
8,COc1cc(-c2cc(C(=O)Nc3cccc(C(=O)N4CCOCC4)c3)c3ccccc3n2)cc(OC)c1OC,inactive
9,CCOC(=O)c1cccc(NC(=O)CNC(=O)c2cc(-c3cc(OC)c(OC)c(OC)c3)nc3c(Cl)cccc23)c1,inactive
10,COc1cc(-c2cc(C(=O)Nc3cccc(C(=O)Nc4ccccc4)c3)c3ccccc3n2)cc(OC)c1OC,active
11,CCOC(=O)c1cccc(NC(=O)c2cc(-c3cc(OC)c(OC)c(OC)c3)nc3ccc(Cl)cc23)c1,inactive
12,COc1ccc2c(c1OC)C(=O)N1c3ccccc3C(=O)N(Cc3ccccc3Cl)C21 (configuration not stated),active
13,COc1cc(-c2cc(C(=O)Nc3cccc(C#N)c3)c3ccccc3n2)cc(OC)c1OC,inactive
14,CCOC(=O)c1ccccc1NC(=O)c1cc(-c2cc(OC)c(OC)c(OC)c2)nc2ccccc12,inactive
15,CCOC(=O)c1cccc(NC(=O)c2cc(-c3cc(OC)c(OC)c(OC)c3)nc3ccc(F)cc23)c1,inactive
16,COc1ccc2c(c1OC)C(=O)N1c3ccccc3C(=O)N(Cc3ccc(C)cc3)C21 (configuration not stated),inactive

row,Compound,outcome
1,COc1cc(-c2cc(C(=O)Nc3cccc(C(=O)O)c3)c3ccccc3n2)cc(OC)c1OC,inactive
2,COc1ccc2c(c1OC)C(=O)N1c3ccccc3C(=O)N(Cc3cccc(C)c3)C21 (configuration not stated),inactive
3,COc1ccc2c(c1OC)C(=O)N1c3ccccc3C(=O)N(Cc3ccccc3C)C21 (configuration not stated),active
4,CCOC(=O)c1cccc(NC(=O)CNC(=O)c2cc(-c3cc(OC)c(OC)c(OC)c3)nc3ccc(F)cc23)c1,active
5,CCOC(=O)c1cccc(NC(=O)CNC(=O)c2cc(-c3cc(OC)c(OC)c(OC)c3)nc3ccc(C)cc23)c1,active
6,COc1ccc2c(c1OC)C(=O)N1c3ccccc3C(=O)N(Cc3ccccc3Br)C21 (configuration not stated),inactive
7,COc1cc(-c2cc(C(=O)NCC(=O)Nc3cccc(C(C)=O)c3)c3cc(C)ccc3n2)cc(OC)c1OC,inactive
8,COc1ccc2nc(-c3cc(OC)c(OC)c(OC)c3)cc(C(=O)Nc3cccc(C(C)=O)c3)c2c1,inactive
9,COc1cc(-c2cc(C(=O)NCC(=O)Nc3cccc(C(C)=O)c3)c3cccc(Cl)c3n2)cc(OC)c1OC,active
10,COc1cc(-c2cc(C(=O)NCC(=O)O)c3ccccc3n2)cc(OC)c1OC,inactive
11,CCOC(=O)c1cccc(NC(=O)c2cc(-c3cc(OC)c(OC)c(OC)c3)nc3ccccc23)c1,inactive
12,COc1cc(-c2cc(C(=O)NCC(=O)Nc3cccc(C(C)=O)c3)c3cc(Br)ccc3n2)cc(OC)c1OC,active
13,CCOC(=O)c1cccc(NC(=O)c2cc(-c3cc(OC)c(OC)c(OC)c3)nc3cc(Cl)ccc23)c1,inactive
14,COc1ccc2c(c1OC)C(=O)N1c3ccccc3C(=O)N(Cc3cccc(Br)c3)C21 (configuration not stated),active
15,COc1cc(-c2cc(C(=O)NCC(=O)Nc3ccc(C(C)=O)cc3)c3cc(F)ccc3n2)cc(OC)c1OC,inactive
16,COc1ccc2c(c1OC)C(=O)N1c3ccccc3C(=O)N(Cc3ccc(F)cc3)C21 (configuration not stated),inactive
